Results published in PubChem BioAssay (NCATS).
Results filed as inconclusive are left out. The source made the active and inactive calls. Unless noted, the call rests on the fitted dose curve; in most records, active means well fitted curve in either direction with a large enough effect (not every such curve was filed as active); inconclusive means small, poorly fitted or top-dose-only effect, or another doubt; inactive means flat fitted curve, though single readings scatter.

Tests used:
[1] = biological target: Lysosomal acid glucosylceramidase (Homo sapiens) (UniProt P04062); experiment: Glucocerebrosidase-p2 (AID 348; in the data active means potency below about 10 µM; further: potency means the concentration at half of the fitted maximal effect); settings: purified GBA, blue fluorogenic substrate, 40 min
Lysosomal acid glucosylceramidase (Homo sapiens), sequence (P04062 whole entry, looked up): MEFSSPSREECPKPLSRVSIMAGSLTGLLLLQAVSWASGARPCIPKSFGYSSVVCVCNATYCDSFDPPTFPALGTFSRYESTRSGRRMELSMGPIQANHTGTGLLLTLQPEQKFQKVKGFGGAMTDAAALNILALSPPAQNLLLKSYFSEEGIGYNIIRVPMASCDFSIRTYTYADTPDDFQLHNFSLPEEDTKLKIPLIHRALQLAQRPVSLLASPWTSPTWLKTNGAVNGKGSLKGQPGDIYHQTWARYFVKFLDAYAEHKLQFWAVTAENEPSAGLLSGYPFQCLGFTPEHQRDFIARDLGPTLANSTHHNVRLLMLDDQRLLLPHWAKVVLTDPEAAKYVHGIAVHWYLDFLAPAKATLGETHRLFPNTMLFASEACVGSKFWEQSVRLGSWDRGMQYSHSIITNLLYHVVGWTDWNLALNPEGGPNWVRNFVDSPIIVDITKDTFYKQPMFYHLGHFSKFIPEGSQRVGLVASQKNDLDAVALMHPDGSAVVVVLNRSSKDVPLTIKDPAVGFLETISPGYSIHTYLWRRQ
Procedure, shortened: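 Compounds titrated from 0.6 nM upwards against 0.2 nM enzyme in pH 5.9 citric acid/KH2PO4, taurocholate, tween-20; blue fluorogenic substrate 80 uM, 40 min room temperature, stopped and read Ex 365/Em 440 for AC50.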

[2] = AP1 Signaling Pathway (AID 357); settings: ME-180 AP-1-bla reporter, EGF-induced, beta-lactamase ratio, 5 h; at 7.69 µM (top of the series) unless noted; further: on the % scale 0 is the no-effect control and ±100 the full control effect
Procedure, shortened: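 AP-1-bla ME-180 cells with beta-lactamase reporter under AP-1 response element, stimulated with EC50 EGF; compounds titrated, 5 hours at 37 degrees Celsius. CCF4 read at 460/530 nm ratio; positive and negative modulators judged by AC50.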

[3] = NFAT Signaling Pathway (AID 444); settings: Jurkat NFAT-bla M1, carbachol, beta-lactamase ratio, 5 h; at 7.69 µM (top of the series) unless noted;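 further: carbachol stimulus at about its EC50 of 1 µM final; on the % scale 0 is the no-effect control and ±100 the full control effect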
Procedure, shortened: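 Jurkat cells with NFAT-driven β-lactamase reporter and co-expressed M1 receptor, stimulated with carbachol (final 1 uM, ~EC50), compound titration, 5 h at 37 °C. CCF4 loaded 1 h at RT; 460/530 nm ratio gave %activity and AC50.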

[4] = biological target: Glucocorticoid receptor (Homo sapiens) (UniProt P04150); experiment: GR-GFP Redistribution (AID 450;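 active means compounds whose dose series gives a full or clear partial fitted curve of increased nuclear translocation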; further: potency means the concentration at half of the fitted maximal effect); settings: U2OS GR-GFP nuclear translocation, laser cytometry, 2 h
Glucocorticoid receptor (Homo sapiens), sequence (P04150 whole entry, looked up, the tested form may be a part): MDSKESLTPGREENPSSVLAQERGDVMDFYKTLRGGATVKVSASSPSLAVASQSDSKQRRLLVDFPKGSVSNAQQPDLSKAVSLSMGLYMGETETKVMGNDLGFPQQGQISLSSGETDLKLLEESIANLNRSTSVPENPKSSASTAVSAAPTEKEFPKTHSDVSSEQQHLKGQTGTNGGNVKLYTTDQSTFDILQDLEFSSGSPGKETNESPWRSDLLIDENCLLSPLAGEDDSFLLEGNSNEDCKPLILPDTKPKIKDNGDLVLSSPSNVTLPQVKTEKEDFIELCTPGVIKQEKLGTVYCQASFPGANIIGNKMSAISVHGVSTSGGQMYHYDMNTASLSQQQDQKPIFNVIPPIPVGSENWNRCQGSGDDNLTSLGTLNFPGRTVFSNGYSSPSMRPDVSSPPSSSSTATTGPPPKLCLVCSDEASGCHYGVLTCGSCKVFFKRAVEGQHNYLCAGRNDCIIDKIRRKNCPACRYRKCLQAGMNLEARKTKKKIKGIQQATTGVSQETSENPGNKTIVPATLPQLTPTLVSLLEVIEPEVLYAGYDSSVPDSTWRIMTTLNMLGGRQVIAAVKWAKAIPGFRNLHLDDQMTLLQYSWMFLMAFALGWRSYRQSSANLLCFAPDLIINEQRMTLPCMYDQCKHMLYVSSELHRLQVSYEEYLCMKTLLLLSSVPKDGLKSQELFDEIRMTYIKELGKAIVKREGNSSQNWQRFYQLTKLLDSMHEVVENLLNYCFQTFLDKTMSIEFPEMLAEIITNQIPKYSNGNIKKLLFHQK

[5] = biological target: Glucocorticoid receptor (Homo sapiens) (UniProt P04150); experiment: GR-EFC Redistribution (AID 451; calls by dose curve; further: potency means the concentration at half of the fitted maximal effect); settings: CHO-K1 GR-EFC translocation, beta-gal luminescence, 2 h
Procedure, shortened: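 CHO-K1 cells expressing nuclear EA and GR-ED fragments of b-gal; compounds titrated up to 46 uM final, 2 h at 37 C. GR nuclear translocation read as complemented b-gal luminescence after 1 h RT detection.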

[6] = biological target: Mitogen-activated protein kinase 10 (Mus musculus) (UniProt Q61831); experiment: JNK3 AlphaScreen Assay (AID 530); settings: JNK3 lysate, c-Jun phosphorylation; series mostly up to 57.1 µM;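 further: kinase came from lysate of stimulated human HepG2 cells; signal reports phosphorylation of biotinylated GST-cJun 1-79 at Ser73 with 10 µM ATP; on the % scale 0 is the no-effect control and ±100 the full control effect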
Procedure, shortened: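 Pre-activated (IL-1β/TNFα) JNK3 in HepG2 lysates phosphorylates biotin-GST-cJun(1-79), 10 uM ATP; anti-phospho-cJun(Ser73) AlphaScreen read at room temperature, pH 7.6 Tris buffer. Compounds pre-incubated 15 min as titrations.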

[7] = biological target: Cytochrome P450 3A4 (Homo sapiens) (UniProt P08684); experiment: qHTS Assay for Activators of Cytochrome P450 3A4 (AID 885; active means well fitted curve in the direction sought with a large enough effect; an effect the other way counts as inactive or inconclusive; further: nearly all actives have a fitted effect of over 65% in size); settings: recombinant CYP3A4, Luciferin-PPXE luminescence, 60 min; series mostly up to 57.1 µM
Cytochrome P450 3A4 (Homo sapiens), sequence (P08684 whole entry, looked up): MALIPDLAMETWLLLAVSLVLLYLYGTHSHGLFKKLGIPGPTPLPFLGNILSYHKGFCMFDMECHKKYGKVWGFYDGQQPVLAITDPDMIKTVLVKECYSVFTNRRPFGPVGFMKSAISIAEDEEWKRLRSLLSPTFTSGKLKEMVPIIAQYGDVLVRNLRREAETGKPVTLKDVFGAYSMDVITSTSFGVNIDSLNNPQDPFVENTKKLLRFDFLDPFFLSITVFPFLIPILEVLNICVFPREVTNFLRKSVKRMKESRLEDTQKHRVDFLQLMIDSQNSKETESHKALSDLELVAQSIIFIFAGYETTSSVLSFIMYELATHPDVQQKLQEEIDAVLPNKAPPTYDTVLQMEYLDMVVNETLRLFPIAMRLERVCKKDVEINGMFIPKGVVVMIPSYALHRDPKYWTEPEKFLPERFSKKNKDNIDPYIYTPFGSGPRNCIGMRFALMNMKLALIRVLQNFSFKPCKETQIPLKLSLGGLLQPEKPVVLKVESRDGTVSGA
Procedure, shortened: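 Quantitative HTS format: compounds preincubated with 20nM human CYP3A4 and Luciferin-PPXE substrate at KM, reaction started by NADPH regeneration, stopped after 60 min, luciferase luminescence read 20 min later.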

[8] = Primary qHTS for small molecule stabilizers of the endoplasmic reticulum resident proteome: Secreted ER Calcium Modulated Protein (SERCaMP) assay (AID 1508630; active means well fitted curve in the direction sought with a large enough effect; an effect the other way counts as inactive or inconclusive; further: on the % scale 0 is the no-effect control and ±100 the full control effect); settings: SH-SY5Y GLuc-SERCaMP (Gaussia luciferase released on ER calcium loss) secretion, thapsigargin, luminescence; series mostly up to 38.4 µM
Procedure, shortened: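 GLuc-SERCaMP-expressing SH-SY5Y cells, pretreated 16 h with compound, are challenged with thapsigargin to empty ER calcium stores; after 4 h, coelenterazine is added directly to the medium and luminescence is imaged.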

[9] = Stat Signaling Pathway (AID 446); settings: ME-180 SIE beta-lactamase reporter, IL-6 stimulated, 5 h; at 7.69 µM (top of the series) unless noted
Procedure, shortened: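 IL-6/STAT signaling read in ME-180 cells via an SIE beta-lactamase reporter. Stimulus was 40 pM IL-6 (its AC50) for 5 hrs, so both activation and inhibition register.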

[10] = biological target: 3',5'-cyclic-AMP phosphodiesterase 4B (Homo sapiens) (UniProt Q07343); experiment: qHTS Assay for Inhibitors of PDE-IV (AID 607; active means well fitted activation curve with a large enough effect in the main read-out, with a control signal flat, not every such curve was filed as active; further: % of control where 0% means no effect); settings: HEK293 ACTOne CNG channel cells, membrane potential fluorescence; series mostly up to 22.9 µM
3',5'-cyclic-AMP phosphodiesterase 4B (Homo sapiens), sequence (Q07343 whole entry, looked up): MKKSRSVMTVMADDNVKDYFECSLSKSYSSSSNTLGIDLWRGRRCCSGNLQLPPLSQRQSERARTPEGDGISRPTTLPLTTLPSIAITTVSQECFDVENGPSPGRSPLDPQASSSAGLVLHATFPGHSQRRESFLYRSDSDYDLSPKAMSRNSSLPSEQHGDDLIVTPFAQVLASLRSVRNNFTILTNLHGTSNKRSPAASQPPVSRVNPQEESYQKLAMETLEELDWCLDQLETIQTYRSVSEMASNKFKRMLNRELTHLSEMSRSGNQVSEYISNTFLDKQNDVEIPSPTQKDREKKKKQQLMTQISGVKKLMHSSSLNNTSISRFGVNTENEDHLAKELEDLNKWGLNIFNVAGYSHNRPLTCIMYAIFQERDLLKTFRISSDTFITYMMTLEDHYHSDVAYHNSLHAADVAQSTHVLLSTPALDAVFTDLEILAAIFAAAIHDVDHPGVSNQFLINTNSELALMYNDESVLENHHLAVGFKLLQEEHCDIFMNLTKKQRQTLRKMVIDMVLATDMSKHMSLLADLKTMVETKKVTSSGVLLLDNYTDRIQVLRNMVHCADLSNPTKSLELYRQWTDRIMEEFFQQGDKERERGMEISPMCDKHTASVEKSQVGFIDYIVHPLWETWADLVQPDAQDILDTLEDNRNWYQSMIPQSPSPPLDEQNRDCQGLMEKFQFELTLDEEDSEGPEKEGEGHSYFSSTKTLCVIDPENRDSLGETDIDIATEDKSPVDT
Procedure, shortened: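 Live HEK293 cells with a modified cyclic nucleotide-gated (CNG) channel report intracellular cAMP via membrane-potential dye fluorescence (ex 535/em 590 nm). Endogenous PDE-IV was targeted. Compounds were tested at up to 22.9 uM final; RO 20-1724 100 uM served as control.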

[11] = biological target: Cytochrome P450 3A4 (Homo sapiens) (UniProt P08684); experiment: qHTS Assay for Inhibitors and Substrates of Cytochrome P450 3A4 (AID 884; active means well fitted curve in the direction sought with a large enough effect; an effect the other way counts as inactive or inconclusive; further: potency means the concentration at half of the fitted maximal effect; nearly all actives have a fitted effect of over 50% in size); settings: recombinant CYP3A4, Luciferin-PPXE luminescence; series mostly up to 57.1 µM
Procedure, shortened: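 20 nM human CYP3A4 with 25 uM Luciferin-PPXE (at KM) in 200 mM KPO4, preincubated 10 min with compound; NADPH regeneration started a 60 min RT reaction. Luciferin detected by luminescence, normalized to 57 uM ketoconazole as full inhibition.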

[12] = Confirmation and Secondary Assay for Modulators of Hemoglobin Beta Chain Splicing at IVS2 654 locus (AID 910; active means well fitted curve in the direction sought with a large enough effect; an effect the other way counts as inactive or inconclusive;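 further: HeLa cells stably carrying EGFP split by mutant beta-globin IVS2-654 intron; % of control where 0% means no effect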); settings: HeLa EGFP-654 splicing reporter, GFP fluorescence, 48 h; series mostly up to 38.3 µM
Procedure, shortened: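 HeLa cells stably expressing EGFP interrupted by β-globin IVS2-654 intron, seeded overnight in Opti-MEM/2% FCS, then treated 2 days at 37 °C. Restored splicing read as total peak GFP intensity per well by laser scanning cytometry (488 nm excitation, 500–520 nm emission); 500 nM antisense PNA as control.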

[13] = Confirmation and Secondary Assay for Modulators of Hemoglobin Beta Chain Splicing at IVS2 705 locus (AID 930; active means well fitted curve in the direction sought with a large enough effect; an effect the other way counts as inactive or inconclusive;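 further: HeLa cells stably expressing the EGFP-705 splicing reporter; GFP fluorescence per well restored by corrected splicing of the IVS2-705 intron in EGFP; % of control where 0% means no effect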); settings: HeLa EGFP-705 splicing reporter, GFP fluorescence, 48 h; series mostly up to 38.3 µM
Procedure, shortened: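 HeLa cells stably carrying EGFP interrupted by mutant beta-globin intron 2 (IVS2-705) treated 2 days at 37C with compound; 500 nM antisense PNA as control. Correct splicing read as total peak GFP intensity per well by laser-scanning cytometry.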

[14] = qHTS Assay for Identification of Small Molecule Agonists for Hypoxia Response Element Signaling Pathway (AID 914; active means well fitted activation curve with a large enough effect in the signal ratio, with a control signal flat, not every such curve was filed as active; the % refers to the signal ratio; further: % of control where 0% means no effect); settings: ME-180 (cervical carcinoma) HRE-bla reporter, beta-lactamase ratio, CoCl2, 17 h; activation: active compounds read high
Procedure, shortened: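 HRE-bla ME-180 cells with beta-lactamase reporter under hypoxia response element, compounds with EC50 CoCl2 for 17 hours at 37 C. CCF4 substrate, 460nm/530nm emission ratio gave %Activity; AC50 from titration series.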

COCCn1c(=O)c(-c2cccs2)nc2cnc(OCc3ccccc3)nc21
inactive: Potency [1] > 11.4 µM | activity change, negative = inhibition [2] 2.42% | activity change, negative = inhibition [3] 4.34% | Potency [4] > 9.22 µM | Potency [5] > 46 µM | Potency [6] | Potency [7] | outcome [8]

COc1ccc(C(=O)N2CCC3(CCCN(C(=O)NC(C)C)C3)CC2)cc1
inactive: Potency [1] > 11.4 µM | activity change, negative = inhibition [2] -3.27% | activity change, negative = inhibition [3] 2.69% | activity, negative = inhibition [9] 0.47% | Potency [6] | outcome [8]

O=C(c1ccco1)N1CCC2(CCCN(c3cccc(-c4ccccc4)c3)C2)CC1
inactive: Potency [1] > 11.4 µM | activity change, negative = inhibition [2] 12.9% | activity, negative = inhibition [9] -5.55% | Potency [5] > 46 µM | Potency [6] | outcome [8]

N#Cc1ccc(CN2CCC3(CC2)CCN(C(=O)c2cnccn2)CC3)cc1
inactive: Potency [1] > 11.4 µM | activity change, negative = inhibition [2] 4.06% | activity, negative = inhibition [9] -7.54% | Potency [5] > 46 µM | Potency [6] | Potency [10] | outcome [8]

COc1ccc(NC(=O)N2CC[C@@]3(CCCN(C(=O)c4cccc(F)c4)C3)C2)cc1
inactive: Potency [1] > 11.4 µM | activity change, negative = inhibition [2] -11.4% | activity change, negative = inhibition [3] 6.04% | activity, negative = inhibition [9] -0.331% | Potency [5] > 46 µM | Potency [6] | Potency [10] | Potency [7] | outcome [8]

Cn1cccc1C(=O)N1CCC[C@@]2(CCN(c3cccc(-c4ccccc4)c3)C2)C1
inactive: Potency [1] > 11.4 µM | activity change, negative = inhibition [2] -10.7% | activity change, negative = inhibition [3] -10.5% | activity, negative = inhibition [9] -14.4% | Potency [5] > 46 µM | Potency [7] | outcome [8]
active: Potency [11] 7.94 µM

O=C(c1cnccn1)N1CCC2(CC1)CCN(c1cccc(-c3ccccc3)c1)CC2
inactive: Potency [1] > 11.4 µM | activity change, negative = inhibition [2] -9.46% | activity, negative = inhibition [9] -13.7% | Potency [5] > 46 µM | outcome [8]

CN(C)Cc1ccccc1-c1cncnc1Nc1ccc(F)cc1
inactive: Potency [1] > 11.4 µM | activity change, negative = inhibition [2] 18.9% | activity, negative = inhibition [9] 15.8% | Potency [4] > 46 µM | Potency [5] > 46 µM | Potency [6] | Potency [10] | Potency [12] | outcome [13] | outcome [8]

c1cncc(-c2nc(NCCN3CCOCC3)c3ccccc3n2)c1
active: Potency [11] 7.94 µM
inactive: Potency [1] > 11.4 µM | activity change, negative = inhibition [2] -8.53% | activity change, negative = inhibition [3] 7.81% | Potency [4] > 46 µM | Potency [5] > 46 µM | Potency [6] | Potency [10] | Potency [7] | Potency [12] | outcome [13] | outcome [8]

COCC(=O)N1CCC[C@@]2(CCN(Cc3nccs3)C2)C1
inactive: Potency [1] > 11.4 µM | activity change, negative = inhibition [2] -2.92% | activity change, negative = inhibition [3] 0.146% | activity, negative = inhibition [9] 4.7% | Potency [5] > 46 µM | Potency [6] | Potency [10] | Potency [7] | outcome [8]

O=C(c1ccco1)N1CCC2(CCN(Cc3cc(C(F)(F)F)cc(C(F)(F)F)c3)CC2)CC1
inactive: Potency [1] > 11.4 µM | activity change, negative = inhibition [2] -1.98% | activity change, negative = inhibition [3] 2.65% | activity, negative = inhibition [9] 0.499% | Potency [5] > 46 µM | Potency [6] | Potency [10] | activation [14] -7.14% | outcome [8]

COCCn1c(=O)c(-c2ccc(OC)cc2)nc2cnc(Nc3ccccc3)nc21
inactive: Potency [1] > 11.4 µM | activity change, negative = inhibition [2] 6.46% | activity change, negative = inhibition [3] -9.78% | Potency [4] > 9.22 µM | Potency [5] > 46 µM | Potency [6] | Potency [10] | outcome [8]

N#Cc1cccc(NC(=O)N2CCC3(CC2)CCN(C(=O)c2cnccn2)CC3)c1
inactive: Potency [1] > 11.4 µM | activity change, negative = inhibition [2] -8.55% | activity change, negative = inhibition [3] -3% | activity, negative = inhibition [9] 2.13% | Potency [6] | Potency [10] | outcome [8]

N#CCCn1c(=O)cnc2cnc(Nc3ccccc3)nc21
inactive: Potency [1] > 11.4 µM | activity change, negative = inhibition [2] -26.6% | activity change, negative = inhibition [3] -3.19% | Potency [4] > 9.22 µM | Potency [5] > 46 µM | Potency [6] | outcome [8]

CC(=O)N1CCC2(CC1)CCN(c1ccccc1)CC2
inactive: Potency [1] > 11.4 µM | activity change, negative = inhibition [2] 16.1% | activity change, negative = inhibition [3] -0.227% | activity, negative = inhibition [9] 2.99% | Potency [5] > 46 µM | Potency [6] | Potency [10] | activation [14] -2.78% | outcome [8]

COC(=O)N1CCC2(CCCN(c3ncccn3)C2)CC1
inactive: Potency [1] > 11.4 µM | activity change, negative = inhibition [2] -15% | activity change, negative = inhibition [3] 6.41% | activity, negative = inhibition [9] 1.72% | Potency [5] > 46 µM | Potency [6] | Potency [10] | activation [14] 12.6% | outcome [8]

CC(=O)N1CCC2(CCN(Cc3ccc(C#N)cc3)CC2)CC1
inactive: Potency [1] > 11.4 µM | activity change, negative = inhibition [2] -3.09% | activity, negative = inhibition [9] 6.19% | Potency [5] > 46 µM | Potency [6] | outcome [8]

O=C(Nc1ccccc1)N1CCCC2(CCN(C(=O)c3cccc(F)c3)CC2)C1
inactive: Potency [1] > 11.4 µM | activity change, negative = inhibition [2] -6.89% | activity, negative = inhibition [9] -6.85% | Potency [5] > 46 µM | Potency [6] | outcome [8]
